Compounds with a hit are over-represented: about 3.7% of the library has one in this group of screens.
BoNT-A LC inh2: BoNT A light chain protease inhibition | multiplex microsphere protease substrate cleavage, flow cytometry | inhibition, % at 10 µM | actives 0.17% (n = 360,000) | AID 588499
BoNT-F LC inh: blocks Botulinum neurotoxin F light chain protease. inhibition, % at 10 µM. AID 588497. actives 0.22% (n = 360,000). Multiplex microsphere protease cleavage assay, flow cytometry; in the data active = inhibition above about 35%, passing the limit was not always enough; inconclusive = no clear call, values can overlap the other calls
MazEF act: activators of E. coli MazEF toxin-antitoxin RNase. FAM/BHQ RNA-DNA oligo cleavage fluorescence, 5 h. actives 0.32% (n = 350,000). activation, % at 20 µM; in the data active = activation above about 50%
Target sequence (P0AE70 whole entry, looked up): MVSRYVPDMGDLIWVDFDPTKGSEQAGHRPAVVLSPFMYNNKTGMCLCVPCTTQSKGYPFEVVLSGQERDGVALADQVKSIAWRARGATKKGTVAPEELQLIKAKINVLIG
Anthrax LF inh2: anthrax lethal factor protease inhibition | actives 0.12% (n = 360,000) | P15917 | multiplex microsphere protease cleavage assay, LF | AID 588501 | inhibition, % at 10 µM
Autofluor counter: compound fluorescence in toxin protease inhibitor counterscreen; actives 3.1% (n = 360,000); fluorescence intensity (no concentration beside the values); AID 624483; compound autofluorescence counterscreen, microsphere flow cytometry; active compounds read high; in the data active = fluorescence intensity above about 16000; inconclusive = no clear call, values can overlap the other calls
Of the large screens only hits and unclear results are named; the others gave an inactive call. Cut-off read from the data, not from the text of the source, unless noted: active = inhibition above about 30%; inconclusive = no clear call, values can overlap the other calls; inactive = below that.

COc1ccc(CC(=O)Nc2ccc(-c3noc(-c4ccccc4OC)n3)cc2)cc1	BoNT-A LC inh2 inconclusive, Autofluor counter 22431
CC(C)Oc1ccc(OCCSc2nc3ccccc3n2CC(=O)O)cc1	BoNT-F LC inh inconclusive
CCN(CC)CCn1c(NCc2nc3ccccc3n2Cc2ccccc2)nc2ccccc21	none
O=C(Nc1ccccc1Br)C1CCN(S(=O)(=O)c2cccs2)CC1	none
CSc1ccccc1NC(=O)Nc1cccc(Cl)c1	MazEF act 119, Autofluor counter 23180
COc1ccc(N2C(=O)c3ccccc3NC23CCC(C)CC3)cc1 (stereo not given)	Autofluor counter 22907
O=c1oc2c(CN3CCCCC3)c(O)ccc2cc1-c1nc2ccccc2[nH]1	Autofluor counter 18384
Cc1ccc(C(=O)NCc2ccc3c(c2)OCO3)cc1S(=O)(=O)N1CCOCC1	none
Nc1nc(SCC(=O)c2c(N)n(Cc3ccccc3)c(=O)[nH]c2=O)n[nH]1	none
Cc1ccc(NC(=O)CSc2nc(=O)cc(N)n2-c2ccccc2)cc1	none
CC(=O)N1C(=O)NC(c2ccccc2)=C([N+](=O)[O-])C1c1ccccc1 (stereo not given)	Anthrax LF inh2 33
Cc1cc(NC(=O)c2cc(C)on2)no1	Autofluor counter 23413
Cn1c(-c2ccc(F)cc2)cnc1NCc1cccc(F)c1	none
COc1ccccc1OCC(=O)N/N=C1/SCC(=O)N1Cc1ccccc1	Autofluor counter 22284
COc1ccc(Cn2c(C)nnc2-c2cnn(C)c2N)cc1	none
Cc1sc(N/N=C/c2cccs2)nc1-c1ccccc1	none
O=C(NCc1ccccc1)NC(=O)c1ccncc1	Autofluor counter 20362
O=C(NCC1CCCO1)c1ccc(NC(=O)c2ccc([N+](=O)[O-])cc2)cc1 (stereo not given)	none
Cc1cccc(C)c1NC(=O)CCN1C(=O)C2C3CCC(C3)C2C1=O (stereo not given)	Autofluor counter 24501
Cn1c(CSCc2ccc(Cl)c(Cl)c2)nnc1SCC(=O)Nc1nccs1	BoNT-F LC inh inconclusive
O=c1c(-c2ccco2)[n+]([O-])c2ccccc2n1OCc1ccccc1[N+](=O)[O-]	none
Cc1ccc(C)c(OCCCN2CCCC2)c1	Autofluor counter 21161
CC(=NNC(=S)N1CC2CCC(CC2)C1)c1ccncn1	BoNT-F LC inh 59, Anthrax LF inh2 57
O=C(CSc1nc2ccccc2c(=O)n1Cc1ccc(C(=O)NC2CC2)cc1)NCc1ccco1	Autofluor counter 19257
CCc1ccccc1NCC(=O)Nc1ccc(Cl)c(C(F)(F)F)c1	none
CCn1c(CNC(=O)COc2c(C)cccc2C)nnc1SCC(=O)Nc1nccs1	Autofluor counter 17164
CCCN(CCC)CCCNC(=O)c1cc2c(=O)[nH]c3ccccc3c2s1	none
N#Cc1cc(Sc2ccccn2)c(Sc2ccccn2)cc1C#N	Autofluor counter 17696
O=C(Oc1ccc(Br)cc1C(=S)N1CCCC1)c1ccccc1Cl	none
CC(NS(=O)(=O)c1cccc(Cl)c1)C(=O)Nc1ccc(-c2nc3ccccc3s2)cc1 (stereo not given)	none
COc1ccc(S(=O)(=O)Nc2ccc(NC(C)=O)cc2)cc1Cl	none
O=c1[nH]c2cc3c(cc2cc1C(c1nnnn1Cc1ccccc1)N1CCCCCC1)OCCO3 (stereo not given)	Autofluor counter 17658
O=C(NCC12CC3CC(CC(C3)C1)C2)c1nn2cccnc2c1Cl	Autofluor counter 16281
Cc1ccc(-n2c(C)cc(C(=O)COC(=O)c3c(C)noc3C)c2C)cc1	Autofluor counter 23721
O=c1oc2ccccc2cc1-c1nc2c(s1)CCCC2	BoNT-A LC inh2 inconclusive, Autofluor counter 23234
Cc1cccc(C(=O)Nc2sc(C)c(-c3ccccc3)c2C#N)c1	none
O=C(CSc1nnc(-c2ccncc2)n1Cc1ccccc1)NCCc1ccccc1	none
NC(=O)CC1NC(=O)c2ccccc21 (stereo not given)	Autofluor counter 23615
Cn1nnnc1SCc1cccc(CSc2nnnn2C)n1	none
Cn1cccc1CC(=O)NNC(=S)NC(=O)c1ccccc1Br	none
CCOC(=O)c1c(-c2cccc([N+](=O)[O-])c2)cn2ccccc12	none
CCN1C=C(Cc2ccc(F)cc2)C2=C(C1)C(c1ccc(F)cc1)C(C#N)=C(N)O2 (stereo not given)	MazEF act 77.1
CCC(C(=O)O)P(=O)(c1ccc(Cl)cc1)c1ccc(Cl)cc1 (stereo not given)	none
O=C(NCc1ccc(F)cc1)C(c1cccs1)N(C(=O)c1csnn1)C1CC1 (stereo not given)	BoNT-A LC inh2 inconclusive, Autofluor counter 16343
CNC(=O)C1(C(F)(F)F)C/C(=C\CCO)CCCO1 (stereo not given)	none
CCC(Oc1ccccc1F)C(=O)Nc1ccc2c(c1)n(C)c(=O)n2C (stereo not given)	BoNT-F LC inh 38
CCC(C)[C@H](NC(=O)Nc1ccc2c(c1)OCCO2)C(=O)O (stereo not given in full)	none
O=C(COc1ccc2c(c1)oc(=O)c1ccccc12)NCCCN1CCOCC1	none
COc1ccc(C2C(C#N)=C(N)N(c3cccnc3)C3=C2C(=O)CCC3)cc1Cn1cc([N+](=O)[O-])cn1 (stereo not given)	MazEF act 64
CC(C)(C)c1cc(C(=O)Nc2ccccc2)ccn1	none
O=C1CSC(c2ccccc2)N1Cc1ccccc1 (stereo not given)	BoNT-F LC inh inconclusive, Autofluor counter 16347 (no result: MazEF act)
Cc1nnc2n1N=CC=C(C(C)(C)C)S2	Autofluor counter 23527
Cc1ccc(C(=O)NCC(=O)OCC(=O)N(CC(C)C)c2c(N)n(Cc3ccccc3)c(=O)[nH]c2=O)cc1	none
CCOC(=O)c1c(C)[nH]c(C)c1S(=O)(=O)N1CCN(C(=O)c2ccco2)CC1	none
CC[N+](CC)(CC)CCCCOc1ccc2c(c1)C(=O)c1cc(OCCCC[N+](CC)(CC)CC)ccc1-2	none (no result: BoNT-A LC inh2, BoNT-F LC inh, Anthrax LF inh2, Autofluor counter)
Cc1nnc(SCC(=O)Nc2cccc(C(F)(F)F)c2)n1Cc1ccco1	none
COc1ccc(N2CCN(C(=O)c3ccc(NS(=O)(=O)c4ccc(F)c(F)c4)cc3)CC2)cc1	Autofluor counter 17709
CCOc1ccc(CCN2C(=O)CCC2(C)C(=O)NC(C)CC)cc1OCC (stereo not given)	Autofluor counter 23716
O=C(c1ccc(Br)o1)N(Cc1ccccc1)Cc1ccccc1	none
O=C1CC(c2ccccc2)CC(O)=C1C=NC1CCCCCC1 (stereo not given)	none
CC(NS(C)(=O)=O)C(c1cccs1)N1CCN(C)CC1 (stereo not given)	Autofluor counter 16401
Cc1c2cnn(CC(=O)NCCCN3CCCCC3C)c(=O)c2c(C)n1Cc1ccccc1 (stereo not given)	Autofluor counter 18388
COc1cc(CN2CCN(C(=O)CC(C)C)CC2)c([N+](=O)[O-])cc1OC	none
O=C1C(=O)N(CCO)C(c2ccc(Br)cc2)/C1=C(\O)c1ccccc1 (stereo not given)	none (no result: BoNT-A LC inh2, BoNT-F LC inh, Anthrax LF inh2, Autofluor counter)
CCOC(=O)C1Oc2ccccc2C(c2cccc3ccccc23)=C1C(=O)OC (stereo not given)	MazEF act 146.3
COc1cc(CC(=O)OCC(=O)NCCc2ccc(S(N)(=O)=O)cc2)cc(OC)c1OC	none
NC(=O)Cn1nnc(-c2ccc(C(F)(F)F)cc2)n1	BoNT-A LC inh2 inconclusive, Autofluor counter 21710
CCCOc1ccc(F)cc1-c1cc(C(=O)NCc2ccccc2OC)[nH]n1	none (no result: MazEF act)
Cc1noc(C)c1CSc1ccc2ccccc2n1	Autofluor counter 20444
O=c1c2ccccc2nnn1CSc1nnc(COc2ccc(Cl)cc2)n1Cc1ccco1	BoNT-A LC inh2 inconclusive, Autofluor counter 22380
CC(C)(Oc1cccc2ccccc12)C(=O)O	Autofluor counter 17702
CCOC(=O)/C(C#N)=N/Nc1ccccc1OC	MazEF act 64.6
COc1ccc(-c2noc(CCC(N)=O)n2)cc1OC	BoNT-A LC inh2 inconclusive, Autofluor counter 22164

From PubChem
